Activity calls are given as the source filed them. Rule for the calls: active = hit-call score of the fitted dose curve at least 0.9, where 1 is the maximum; inactive = score below 0.9.
Columns and labels:
Conditions in all cases: mRNA level, 48 h; actives raise or lower the signal
[1] = read-out: Cyclin D1 (CCND1), CCND1 (gene 595); test: LTEA_HepaRG_CCND1: Life Technologies and Expression Analysis (LTEA) Assay for Cyclin D1 (CCND1) using HepaRG (AID 2283451)
Procedure, shortened: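 HepaRG plated 48 h, medium switched to serum-free induction medium, chemicals added in duplicate (top 100 uM, half-log steps, 0.5% DMSO) for 48 h, cells lysed, RNA measured by TaqMan qRT-PCR.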

[2] = read-out: flavin-containing dimethylaniline monooxygenases 3 (FMO3), FMO3 (gene 2328); test: LTEA_HepaRG_FMO3: Life Technologies and Expression Analysis (LTEA) Assay for flavin-containing dimethylaniline monooxygenases 3 (FMO3) using HepaRG (AID 2283453);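 for AC50: FMO3 transcript by TaqMan qRT-PCR normalized to ACTB GAPDH and POLR2A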
Procedure, shortened: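 HepaRG, 48 h exposure, 8-pt half-log series from 100 uM, 0.5% DMSO vehicle, duplicates; FMO3 transcript by Fluidigm TaqMan qRT-PCR, housekeeping-normalized; gain/loss fit vs DMSO.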

[3] = read-out: Cytochrome P450 (CYP1A1), CYP1A1 (gene 1543); test: LTEA_HepaRG_CYP1A1: Life Technologies and Expression Analysis (LTEA) Assay for Cytochrome P450 (CYP1A1) using HepaRG (AID 2283454)
Procedure, shortened: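 HepaRG, 48 h post-plating switched to serum-free induction medium; 8-pt conc-response (top 100 uM, half-log, 0.5% DMSO), duplicates, 48 h. Lysis in RLT, TaqMan qRT-PCR for CYP1A1; gain or loss vs DMSO.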

[4] = read-out: CFLAR gene, CFLAR (gene 8837); test: LTEA_HepaRG_CFLAR: Life Technologies and Expression Analysis (LTEA) Assay for CFLAR gene using HepaRG (AID 2283455)
Procedure, shortened: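 HepaRG, 48 h exposure, 8-pt conc-response (100 uM top, half-log), 0.5% DMSO vehicle, duplicates. CFLAR expression by qRT-PCR; ACTB/GAPDH/POLR2A normalization; gain or loss fit vs DMSO baseline.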

[5] = read-out: Forkhead box O1 (FOXO1), FOXO1 (gene 2308); test: LTEA_HepaRG_FOXO1: Life Technologies and Expression Analysis (LTEA) Assay for Forkhead box O1 (FOXO1) using HepaRG (AID 2283456)
Procedure, shortened: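 Readout is FOXO1 transcript level by multiplexed qRT-PCR against three housekeeping genes, curve-fitted in both directions relative to 0.5% DMSO vehicle. Human HepaRG cultures received chemicals for 48 h, up to 100 uM in half-log steps.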

[6] = read-out: growth arrest and DNA damage 45 (GADD45A), GADD45A (gene 1647); test: LTEA_HepaRG_GADD45A: Life Technologies and Expression Analysis (LTEA) Assay for growth arrest and DNA damage 45 (GADD45A) using HepaRG (AID 2283458)
Procedure, shortened: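 Differentiated HepaRG cells were exposed in duplicate for 48 h in serum-free induction medium to 8-point half-log concentrations up to 100 uM in 0.5% DMSO. GADD45A mRNA was measured by TaqMan qRT-PCR, normalized to ACTB, GAPDH and POLR2A, with bidirectional fitting versus DMSO.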

[7] = read-out: ABC Transporter (ABCB1), ABCB1 (gene 5243); test: LTEA_HepaRG_ABCB1: Life Technologies and Expression Analysis (LTEA) Assay for ABC Transporter (ABCB1) using HepaRG (AID 2283460)
Procedure, shortened: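 Expression of ABCB1 was quantified by qRT-PCR against three housekeeping genes after human HepaRG cultures received test chemicals for 48 hours. Concentrations spanned eight half-log steps topping at 100 uM in 0.5% DMSO; gain or loss of signal was fitted relative to vehicle.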

[8] = read-out: growth arrest and DNA damage 45 (GADD45B), GADD45B (gene 4616); test: LTEA_HepaRG_GADD45B: Life Technologies and Expression Analysis (LTEA) Assay for growth arrest and DNA damage 45 (GADD45B) using HepaRG (AID 2283461)
Procedure, shortened: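 HepaRG, ~100,000 cells/well, 48 h plating; serum-free induction medium; cpd 100 uM top, half-log x8, 0.5% DMSO, duplicate, 48 h; lysis in RLT, RNA isolation, qRT-PCR; norm ACTB/GAPDH/POLR2A; bidirectional fit vs DMSO.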

[9] = read-out: ABC Transporter (ABCB11), ABCB11 (gene 8647); test: LTEA_HepaRG_ABCB11: Life Technologies and Expression Analysis (LTEA) Assay for ABC Transporter (ABCB11) using HepaRG (AID 2283463)
Procedure, shortened: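 ABCB11 transcript levels are read by Fluidigm TaqMan qRT-PCR after 48 h chemical treatment of human HepaRG cells. Concentrations span 100 uM downward in half-log steps with 0.5% DMSO; gain or loss is fitted against DMSO controls.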

[10] = read-out: ABC Transporter (ABCC2), ABCC2 (gene 1244); test: LTEA_HepaRG_ABCC2: Life Technologies and Expression Analysis (LTEA) Assay for ABC Transporter (ABCC2) using HepaRG (AID 2283464)
Procedure, shortened: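 HepaRG, 48 h post-plating; serum-free induction medium; cpd 8-pt, 100 uM top, half-log, 0.5% DMSO, duplicate, 48 h. Readout: ABCC2 mRNA by qRT-PCR, norm. ACTB/GAPDH/POLR2A. Bidirectional fit vs DMSO baseline.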

[11] = read-out: Broad substrate specificity ATP-binding cassette transporter ABCG2 (Homo sapiens) (UniProt Q9UNQ0); test: LTEA_HepaRG_ABCG2: Life Technologies and Expression Analysis (LTEA) Assay for ABC Transporter (ABCG2) using HepaRG (AID 2283465)
Procedure, shortened: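 Read-out is ABCG2 mRNA induction or loss quantified by qRT-PCR after 48 h chemical treatment of human HepaRG cells, normalized to three housekeeping genes. Concentrations reached 100 uM top in half-log steps; fitting was bidirectional against 0.5% DMSO.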

[12] = read-out: ATP-citrate lyase (ACLY), ACLY (gene 47); test: LTEA_HepaRG_ACLY: Life Technologies and Expression Analysis (LTEA) Assay for ATP-citrate lyase (ACLY) using HepaRG (AID 2283466)
Procedure, shortened: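 HepaRG, 48 h exposure, 8-pt half-log dilutions (top 100 uM), 0.5% DMSO. Readout: ACLY mRNA, TaqMan qRT-PCR, housekeeping-normalized (ACTB/GAPDH/POLR2A). Bidirectional curve fit vs DMSO.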

[13] = read-out: Peroxisomal acyl-coenzyme A oxidase 1 (ACOX1) gene, ACOX1 (gene 51); test: LTEA_HepaRG_ACOX1: Life Technologies and Expression Analysis (LTEA) Assay for Peroxisomal acyl-coenzyme A oxidase 1 (ACOX1) gene using HepaRG (AID 2283467)
Procedure, shortened: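 Measured by qRT-PCR against three housekeeping genes: ACOX1 transcript change in human HepaRG cells after 48 h dosing. Concentrations ran up to 100 uM in half-log steps. Curves were fitted bidirectionally relative to 0.5% DMSO.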

[14] = read-out: Alkaline Phosphatase, Placental (ALPP) gene, ALPP (gene 250); test: LTEA_HepaRG_ALPP: Life Technologies and Expression Analysis (LTEA) Assay for Alkaline Phosphatase, Placental (ALPP) gene using HepaRG (AID 2283468)
Procedure, shortened: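 HepaRG, 48 h plating then 48 h dosing, serum-free induction medium, 0.5% DMSO. 8 conc, half-log, max 100 uM, duplicates. Endpoint: ALPP transcript by qRT-PCR, housekeeping-normalized; gain or loss fitted vs DMSO.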

[15] = read-out: Bcl-2 (BAD) gene, BAD (gene 572); test: LTEA_HepaRG_BAD: Life Technologies and Expression Analysis (LTEA) Assay for Bcl-2 (BAD) gene using HepaRG (AID 2283469)
Procedure, shortened: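 BAD transcript change, measured by qRT-PCR against three housekeeping genes and fitted in both directions relative to 0.5% DMSO, after 48 h chemical treatment of human HepaRG liver cells at concentrations up to 100 uM.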

[16] = read-out: Bcl-2 (BAX) gene, BAX (gene 581); test: LTEA_HepaRG_BAX: Life Technologies and Expression Analysis (LTEA) Assay for Bcl-2 (BAX) gene using HepaRG (AID 2283470)
Procedure, shortened: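 Differentiated human HepaRG cells, plated 48 h then switched to serum-free induction medium, were exposed 48 h to 8 half-log concentrations up to 100 uM in 0.5% DMSO; BAX mRNA measured by qRT-PCR, normalized to ACTB, GAPDH, POLR2A.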

[17] = read-out: ABC Transporter (ABCC3), ABCC3 (gene 8714); test: LTEA_HepaRG_ABCC3: Life Technologies and Expression Analysis (LTEA) Assay for ABC Transporter (ABCC3) using HepaRG (AID 2283462)
Procedure, shortened: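 Human HepaRG, 48 h dosing, 8-pt half-log series from 100 uM, 0.5% DMSO vehicle, duplicates. ABCC3 mRNA by TaqMan qRT-PCR, housekeeping-normalized; bidirectional curve fit vs DMSO.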

[18] = read-out: Forkhead box O3 (FOXO3), FOXO3 (gene 2309); test: LTEA_HepaRG_FOXO3: Life Technologies and Expression Analysis (LTEA) Assay for Forkhead box O3 (FOXO3) using HepaRG (AID 2283459)
Procedure, shortened: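 HepaRG, 48 h post-dose; 8 conc., half-log from 100 uM, 0.5% DMSO, duplicates; serum-free induction medium. Readout: FOXO3 mRNA, TaqMan qRT-PCR, housekeeping-normalized. Bidirectional curve fit vs DMSO baseline.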

Measured: AC50

Chain of Broad substrate specificity ATP-binding cassette transporter ABCG2 (Homo sapiens) (Q9UNQ0 whole entry, looked up): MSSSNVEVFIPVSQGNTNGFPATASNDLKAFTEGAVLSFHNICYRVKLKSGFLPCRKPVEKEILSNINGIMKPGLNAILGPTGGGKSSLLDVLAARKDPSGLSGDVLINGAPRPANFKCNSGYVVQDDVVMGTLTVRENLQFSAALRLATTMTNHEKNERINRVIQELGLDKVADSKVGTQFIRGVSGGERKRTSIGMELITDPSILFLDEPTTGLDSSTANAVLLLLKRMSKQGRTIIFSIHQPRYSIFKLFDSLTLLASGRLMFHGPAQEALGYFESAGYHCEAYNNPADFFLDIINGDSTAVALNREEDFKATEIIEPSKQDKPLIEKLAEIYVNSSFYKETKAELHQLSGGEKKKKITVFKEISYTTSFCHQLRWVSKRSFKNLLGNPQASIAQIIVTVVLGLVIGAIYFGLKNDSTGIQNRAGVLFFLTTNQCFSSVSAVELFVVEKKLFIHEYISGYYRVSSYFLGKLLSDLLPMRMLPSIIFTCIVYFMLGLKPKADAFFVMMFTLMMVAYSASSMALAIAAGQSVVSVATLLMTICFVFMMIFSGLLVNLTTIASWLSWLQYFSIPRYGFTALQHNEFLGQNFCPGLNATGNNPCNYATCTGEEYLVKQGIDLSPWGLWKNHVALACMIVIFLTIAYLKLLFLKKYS

CNC(=O)Oc1cccc2ccccc12
not listed: [17] | [18]
inactive: all other assays above

CC1(C)CON(Cc2ccccc2Cl)C1=O
active: [3] 50 µM | [7] 9.19 µM | [10] 18.4 µM
not listed: [6] | [18]
inactive: all other assays above

N#Cc1c(Cl)cccc1Cl
active: [3] 50 µM
not listed: [6] | [17] | [18]
inactive: all other assays above

CC1(C)C(C(=O)OC(C#N)c2cccc(Oc3ccccc3)c2)C1(C)C (configuration not stated)
active: [3] 50 µM
not listed: [17]
inactive: all other assays above

CC(C)C1(C)N=C(c2ncccc2C(=O)O)NC1=O (configuration not stated)
not listed: [6] | [17] | [18]
inactive: all other assays above

COC(=O)c1c(C(F)F)nc(C(F)(F)F)c(C2=NCCS2)c1CC(C)C
active: [10] 50 µM
not listed: [6] | [17]
inactive: all other assays above

COCC(C)N(C(=O)CCl)c1c(C)csc1C (configuration not stated)
active: [3] 50 µM | [8] 74.1 µM | [9] 50 µM | [10] 32.6 µM
not listed: [6] | [17] | [18]
inactive: all other assays above

CCOP(=S)(OCC)Oc1nc(Cl)n(C(C)C)n1
active: [2] 24.7 µM | [3] 9.25 µM | [17] 50 µM | [9] 1.64 µM | [12] 33.5 µM | [13] 9.48 µM
not listed: [18]
inactive: all other assays above

From PubChem BioAssay (EPA / NIEHS)
